“And” between values parts separate entries of the source, which are not always exact repeats. Identical values can stand only once. Some structures have more than one record in an assay (separate samples or runs), and their calls can disagree. The source made the active and inactive calls. A call without a number means that no potency is given here. Unless noted, calls come from the whole dose curve; as a rule, active = well fitted curve in the direction sought with a large enough effect in the repeat runs; inconclusive = weak or mixed curves; inactive = no such curve, though single readings can be large; an effect the other way counts as inactive or inconclusive.
Columns and labels:
[1] = qHTS assay for small molecule agonists of the p53 signaling pathway (AID 651631; calls by dose curve; note: nearly all actives have a fitted effect of over 15% in size; note: potency is the fitted concentration of half-maximal effect)
How it was run: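 p53RE-bla HCT-116 cells; compounds 16 h, 37 °C; LiveBLAzer B/G FRET substrate 2 h RT; fluorescence intensity read-out, qHTS format.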

[2] = qHTS assay for small molecules that induce genotoxicity in human embryonic kidney cells expressing luciferase-tagged ATAD5 (AID 651632); note: nearly all actives have a fitted effect of over 15% in size
How it was run: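 Luminescence read-out: after 16 hr compound exposure at 37C, ATAD5-luciferase HEK293T cells received Amplite, 30 min RT, then CCD imaging. A rise in signal marks genotoxic stress.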

[3] = qHTS assay for small molecule agonists of the p53 signaling pathway - cell viability (AID 651633; calls by dose curve;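 note: p53RE-bla HCT reporter cells with a stable beta-lactamase p53 reporter; nearly all actives have a fitted effect of over 30% in size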)
How it was run: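 p53RE-bla cells were treated with compound for 16 hours at 37 C. Cytotoxicity was then measured as CellTiter-Glo luminescence after 30 min at room temperature.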

[4] = qHTS assay for small molecules that induce genotoxicity in human embryonic kidney cells expressing luciferase-tagged ATAD5 - cell viability (AID 651634; calls by dose curve; note: nearly all actives have a fitted effect of over 25% in size)
How it was run: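 HEK293T ATAD5-luc cells, 2,000/well; compound 15.5 hr, 37C/5% CO2; CellTiter-Fluor 30 min, 37C; fluorescence read.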

[5] = qHTS assay for small molecule disruptors of the mitochondrial membrane potential - cell viability (AID 720634; calls by dose curve;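 note: human HepG2 liver cancer cells; nearly all actives have a fitted effect of over 20% in size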)
How it was run: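 Luminescence from CellTiter-Glo (ATP content) gave viability in HepG2 cells, read in the same wells as the MMP dye assay after 1 hr compound exposure at 37 C.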

[6] = qHTS assay for small molecule disruptors of the mitochondrial membrane potential (AID 720635); note: potency is the fitted concentration of half-maximal effect
How it was run: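 HepG2 cells exposed to compound 1 hr at 37C, then Mito-MPS dye 30 min. Ratio read of aggregate (540/590 nm) versus monomer (490/535 nm) fluorescence.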

[7] = qHTS assay to test for compound auto fluorescence at 590 nm (red) in HepG2 cells (AID 720674)
How it was run: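 Seeding: 2,000 HepG2 cells/well, MEM/10% FBS, overnight 37 C. Dosing: compound vs DMSO. Incubation: 1 hr, 37 C, 5% CO2. Read: fluorescence 540 ex/590 em, Rose Bengal sodium as red reference.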

[8] = qHTS assay to test for compound auto fluorescence at 535 nm (green) in HepG2 cells (AID 720675)
[9] = qHTS assay to test for compound auto fluorescence at 460 nm (blue) in HEK293 cells (AID 720678)
How it was run: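 HEK293, 2,000 cells/well, 10% dialyzed FBS; attach 4-5 hr 37C; pin compound or DMSO; o/n 37C/5% CO2; fluorescence 405/460 nm; triamterene-equivalent units.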

[10] = qHTS assay to test for compound auto fluorescence at 590 nm (red) in HEK293 cells (AID 720679)
How it was run: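 Intensity at 540nm excitation and 590nm emission is reported as Rose Bengal sodium-equivalent autofluorescence. Measurements followed overnight exposure (37C, 5% CO2) of HEK293 cells, 2,000 per well, to 23 nL compound.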

[11] = qHTS assay to test for compound auto fluorescence at 535 nm (green) in HEK293 cells (AID 720680)
[12] = qHTS assay to test for compound auto fluorescence at 460 nm (blue) in HEK293 cell free culture (AID 720681)
How it was run: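 Compounds were added to cell-free DMEM with 10% FBS and fluorescence read directly. The blue channel used 405 nm excitation and 460 nm emission, with triamterene as the reference fluorophore.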

[13] = qHTS assay to test for compound auto fluorescence at 535 nm (green) in HEK293 cell free culture (AID 720682)
How it was run: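 Cell-free medium (DMEM, 10% FBS) receives compound or DMSO by pintool. Plate read directly at Ex 485/Em 535 nm. Signal converted to fluorescein equivalency.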

[14] = qHTS assay to test for compound auto fluorescence at 590 nm (red) in HEK293 cell free culture (AID 720683)
How it was run: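 Cell-free wells of DMEM with 10% FBS received compound, and intrinsic fluorescence was read at excitation/emission 540/590 nm. Values expressed as equivalence to Rose Bengal sodium.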

[15] = qHTS assay to test for compound auto fluorescence at 590 nm (red) in HepG2 cell free culture (AID 720684)
How it was run: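 Auto fluorescence equivalency versus Rose Bengal sodium, red channel Ex/Em 540/590 nm; compounds in cell-free MEM/10% FBS; DMSO vehicle control.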

[16] = qHTS assay to test for compound auto fluorescence at 460 nm (blue) in HepG2 cell free culture (AID 720685)
How it was run: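 Cell-free plates of MEM plus 10% FBS received 23 nL compound or DMSO vehicle; blue-channel (405/460 nm) intensity scored against triamterene as reference fluorophore.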

[17] = qHTS assay to test for compound auto fluorescence at 535 nm (green) in HepG2 cell free culture (AID 720686)
[18] = qHTS assay to test for compound auto fluorescence at 460 nm (blue) in HepG2 cells (AID 720687)
How it was run: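 HepG2 cells in MEM with 10% FBS, attached overnight at 37 C, were exposed to compound or DMSO for 1 hr at 37 C, 5% CO2. Blue fluorescence was read at 405/460 nm, with triamterene as reference fluorophore.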

[19] = target: Glucocorticoid receptor (Homo sapiens) (UniProt P04150); assay: qHTS assay to identify small molecule agonists of the glucocorticoid receptor (GR) signaling pathway (AID 720691; active = well fitted activation curve with a large enough effect in the signal ratio in the repeat runs, not every such curve was filed as active; inconclusive = weak or mixed curves, or effect the other way; inactive = no such curve, though single readings can be large or run the other way; the % refers to the signal ratio; note: potency is the fitted concentration of half-maximal effect); conditions: GR-bla HeLa, beta-lactamase reporter ratio, 18 h; activation: at 62.4 µM (top of the series)
Chain of Glucocorticoid receptor (Homo sapiens) (P04150 whole entry, looked up): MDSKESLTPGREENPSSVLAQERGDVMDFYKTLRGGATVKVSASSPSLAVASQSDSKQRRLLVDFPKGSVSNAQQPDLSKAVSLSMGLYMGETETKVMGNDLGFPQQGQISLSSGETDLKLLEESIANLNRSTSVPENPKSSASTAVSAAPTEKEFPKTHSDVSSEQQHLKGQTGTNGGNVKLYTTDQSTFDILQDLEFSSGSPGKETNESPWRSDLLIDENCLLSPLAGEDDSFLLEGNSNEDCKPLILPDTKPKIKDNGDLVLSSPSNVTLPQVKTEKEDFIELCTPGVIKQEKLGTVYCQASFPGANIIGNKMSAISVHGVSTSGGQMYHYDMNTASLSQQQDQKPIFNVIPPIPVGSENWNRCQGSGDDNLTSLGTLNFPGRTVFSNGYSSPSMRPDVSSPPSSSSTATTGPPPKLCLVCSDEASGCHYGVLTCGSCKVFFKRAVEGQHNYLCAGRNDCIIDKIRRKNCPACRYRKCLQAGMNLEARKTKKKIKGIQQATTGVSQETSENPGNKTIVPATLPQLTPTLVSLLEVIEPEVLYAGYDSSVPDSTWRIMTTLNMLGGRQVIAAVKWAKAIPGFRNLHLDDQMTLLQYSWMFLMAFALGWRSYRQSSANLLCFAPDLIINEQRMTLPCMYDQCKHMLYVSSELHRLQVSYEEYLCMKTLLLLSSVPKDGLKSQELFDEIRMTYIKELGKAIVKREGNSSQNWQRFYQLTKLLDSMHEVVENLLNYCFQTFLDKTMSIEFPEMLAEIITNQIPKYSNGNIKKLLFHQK
How it was run: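 HeLa GR-bla reporter line; cells pre-incubated 4 h, compound in DMSO 18 h at 37 C; LiveBLAzer B/G FRET substrate 2 h RT; fluorescence intensity read-out.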

[20] = target: Glucocorticoid receptor (Homo sapiens) (UniProt P04150); assay: qHTS assay to identify small molecule antagonists of the glucocorticoid receptor (GR) signaling pathway (AID 720692; active = well fitted inhibition curve with a large enough effect in the signal ratio in the repeat runs, not every such curve was filed as active; inconclusive = weak or mixed curves, or effect the other way; inactive = no such curve, though single readings can be large or run the other way; the % refers to the signal ratio)
How it was run: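 Read-out: beta-lactamase FRET substrate fluorescence, 2 h at room temperature, in HeLa cells stably carrying a GRE-driven bla reporter. Compounds were co-incubated with 5 nM dexamethasone agonist (final) for 18 h at 37 C.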

| Structure (SMILES) | Potency [1] | Potency [2] | Potency [3] | Potency [4] | Potency [5] | Potency [6] | outcome [7] | Potency [8] | Potency [9] | outcome [10] | outcome [11] | Potency [12] | outcome [13] | outcome [14] | outcome [15] | Potency [16] | Potency [17] | Potency [18] | Potency [19] | Potency [20] |
| --- | --- | --- | --- | --- | --- | --- | --- | --- | --- | --- | --- | --- | --- | --- | --- | --- | --- | --- | --- | --- |
| NC(=O)[C@@H]1C[C@]2(NC(=O)NC2=O)c2cc(F)ccc2O1 | inactive | inactive | inactive | inactive | inactive | inactive | inactive | inactive | inactive | inactive | inactive | inactive | inactive | inactive | inactive | inactive | inactive | inactive |  |  |
| COc1ccc(/C=N/NC(=O)c2ccncc2)c(C(=O)O)c1OC | inactive | inactive | inactive | inactive | inactive | inactive | inactive | inactive | inactive | inactive | inactive | inactive | inactive | inactive | inactive | inactive | inactive | inactive | inactive |  |
| O=C(O)Cc1nn(Cc2ccc(Br)cc2F)c(=O)c2ccccc12 | inactive | inactive | inactive | inactive | inactive | inactive | inactive | inactive | inactive | inactive | inactive | inactive | inactive | inactive | inactive | inactive | inactive | inactive |  |  |
| NCCCC[C@H](NC(=O)[C@@H]1CCCN1C(=O)[C@@H]1CSSC[C@H](N)C(=O)N[C@@H](Cc2ccc(O)cc2)C(=O)N[C@@H](Cc2ccccc2)C(=O)N[C@@H](CCC(N)=O)C(=O)N[C@@H](CC(N)=O)C(=O)N1)C(=O)NCC(N)=O | inactive | inactive | inactive | inactive | inactive | inactive | inactive | inactive | inactive | inactive | inactive | inactive | inactive | inactive | inactive | inactive | inactive | inactive | inactive | inactive |
| NC(=O)CC[C@@H]1NC(=O)[C@H](Cc2ccccc2)NC(=O)[C@H](Cc2ccc(O)cc2)NC(=O)[C@@H](N)CSSC[C@@H](C(=O)N2CCC[C@H]2C(=O)N[C@@H](CCCN=C(N)N)C(=O)NCC(N)=O)NC(=O)[C@H](CC(N)=O)NC1=O | inactive | inactive | inactive | inactive | inactive | inactive | inactive | inactive | inactive | inactive | inactive | inactive | inactive | inactive | inactive | inactive | inactive | inactive |  |  |
| CC[C@H]1OC(=O)C[C@@H](O)[C@H](C)[C@@H](O[C@@H]2O[C@H](C)[C@@H](O[C@H]3C[C@@](C)(O)[C@@H](O)[C@H](C)O3)[C@H](N(C)C)[C@H]2O)[C@@H](CC=O)C[C@@H](C)C(=O)/C=C/C(C)=C/[C@@H]1CO[C@@H]1O[C@H](C)[C@@H](O)[C@@H](OC)[C@H]1OC | inactive | inactive | inactive | inactive | inactive | inactive | inactive | inactive | inactive | inactive | inactive | inactive | inactive | inactive | inactive | inactive | inactive | inactive |  |  |
| C=CC1=C(C(=O)O)N2C(=O)[C@@H](NC(=O)/C(=N/OCC(=O)O)c3csc(N)n3)[C@H]2SC1 (stereo in doubt) | inactive | inactive | inactive | inactive | inactive | inactive | inactive | inactive | inactive | inactive | inactive | inactive | inactive | inactive | inactive | inactive | inactive | inactive |  |  |
| Cc1c(N)nc([C@H](CC(N)=O)NC[C@H](N)C(N)=O)nc1C(=O)N[C@H](C(=O)N[C@H](C)[C@@H](O)[C@H](C)C(=O)N[C@H](C(=O)NCCc1nc(-c2nc(C(=O)NCCCCN=C(N)N)cs2)cs1)[C@@H](C)O)[C@@H](O[C@@H]1O[C@@H](CO)[C@@H](O)[C@H](O)[C@@H]1O[C@H]1O[C@H](CO)[C@@H](O)[C@H](OC(N)=O)[C@@H]1O)c1cnc[nH]1 | 841 nM (active) and 66.8 nM (active) | inactive | inactive | inactive | inactive | inactive | inactive | inactive | inactive | inactive | inactive | inactive | inactive | inactive | inactive | inactive | inactive | inactive | 848 nM [inconclusive] (active) and inactive | inactive |
| Cc1cc(C(=O)NCCc2ccc(S(=O)(=O)NC(=O)NN3CCCCCC3)cc2)no1 | inactive | inactive | inactive | inactive | inactive | inactive | inactive | inactive | inactive | inactive | inactive | inactive | inactive | inactive | inactive | inactive | inactive | inactive |  |  |
| C=CC[N+]1([C@H]2C[C@H]3[C@@H]4CC[C@H]5C[C@H](O)[C@@H](N6CCOCC6)C[C@]5(C)[C@H]4CC[C@]3(C)[C@H]2OC(C)=O)CCCC1 | inactive | inactive | inactive | inactive | inactive | inactive | inactive | inactive | inactive | inactive | inactive | inactive | inactive | inactive | inactive | inactive | inactive | inactive | inactive |  |
| N=C(N)c1ccc(/C=C/c2ccc(C(=N)N)cc2O)cc1 | inactive | inactive | inactive | inactive | inactive | 1970 nM (active) | inactive | inactive | inactive | inactive | inactive | inactive | inactive | inactive | inactive | inactive | inactive | inactive |  |  |
| O=C1CC[C@@H](C(=O)N[C@H]2C[C@@H]2c2ccccc2)N1 | inactive | inactive | inactive | inactive | inactive | inactive | inactive | inactive | inactive | inactive | inactive | inactive | inactive | inactive | inactive | inactive | inactive | inactive | inactive |  |
| CC/C=C\C/C=C\C/C=C\C/C=C\C/C=C\CCCC(=O)O | inactive | inactive | inactive | inactive | inactive | inactive | inactive | inactive | inactive | inactive | inactive | inactive | inactive | inactive | inactive | inactive | inactive | inactive | inactive |  |
